ChEMBL document CHEMBL3988442, “University of Dundee, Small-Polar-MMV Screening Library” (2021)
For some of these results: Entries with a potency or affinity are not part of this list.

Experiments:
Set-up in all cases: scale not given: direction of the effect not stated beside the values
[1] = target: Protein translocase subunit SecA (Escherichia coli (strain K12)) (UniProt P10408); assay: Assay to Identify E. coli SecA ATPase Inhibitors; assay type: functional; details: 30 µM
[2] = target: T1, Ubiquitin-activating enzyme e1, putative (Leishmania donovani (strain BPK282A1)) (UniProt E9BSI1); assay: Leishmania donovani Ubiquitin Activating Enzyme (LdE1); assay type: functional; details: 30 µM
T1 sequence (whole entry): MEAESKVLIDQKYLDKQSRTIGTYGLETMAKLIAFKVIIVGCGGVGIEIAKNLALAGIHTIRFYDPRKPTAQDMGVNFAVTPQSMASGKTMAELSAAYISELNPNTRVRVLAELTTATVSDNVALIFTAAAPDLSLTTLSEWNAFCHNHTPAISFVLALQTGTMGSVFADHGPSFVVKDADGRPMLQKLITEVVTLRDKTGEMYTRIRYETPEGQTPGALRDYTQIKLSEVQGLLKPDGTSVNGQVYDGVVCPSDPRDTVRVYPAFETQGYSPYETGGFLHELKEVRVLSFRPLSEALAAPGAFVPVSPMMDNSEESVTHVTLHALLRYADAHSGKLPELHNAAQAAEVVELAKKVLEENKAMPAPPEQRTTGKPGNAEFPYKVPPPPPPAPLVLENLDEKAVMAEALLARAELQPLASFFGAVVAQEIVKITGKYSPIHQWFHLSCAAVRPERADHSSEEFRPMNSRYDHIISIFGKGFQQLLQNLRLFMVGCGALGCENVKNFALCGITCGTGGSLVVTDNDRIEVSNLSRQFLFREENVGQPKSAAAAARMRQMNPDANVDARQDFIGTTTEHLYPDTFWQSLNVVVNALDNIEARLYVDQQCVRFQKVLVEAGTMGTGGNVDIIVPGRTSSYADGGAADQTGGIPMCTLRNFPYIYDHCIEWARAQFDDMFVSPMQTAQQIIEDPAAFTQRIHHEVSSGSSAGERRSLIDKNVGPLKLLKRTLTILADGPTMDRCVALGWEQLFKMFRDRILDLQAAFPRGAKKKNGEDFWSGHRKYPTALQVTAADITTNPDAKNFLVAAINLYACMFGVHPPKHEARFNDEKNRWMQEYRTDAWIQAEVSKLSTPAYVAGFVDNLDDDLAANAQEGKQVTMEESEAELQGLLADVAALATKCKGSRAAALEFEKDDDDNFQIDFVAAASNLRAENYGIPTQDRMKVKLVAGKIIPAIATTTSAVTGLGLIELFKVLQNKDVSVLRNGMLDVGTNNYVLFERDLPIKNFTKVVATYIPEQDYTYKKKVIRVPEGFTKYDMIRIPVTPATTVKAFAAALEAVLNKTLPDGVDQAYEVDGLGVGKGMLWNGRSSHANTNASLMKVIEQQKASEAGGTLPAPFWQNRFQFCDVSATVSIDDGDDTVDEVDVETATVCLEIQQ

[3] = target: AMP-activated protein kinase, AMPK (Homo sapiens) (UniProt P54646+O43741+P54619+Q9UGJ0+Q9Y478+Q13131+Q9UGI9); assay: AMP-dependent Kinase enzyme assay. An in vitro enzyme assay that detects ADP turnover that is directly proportional to AMPK activity. This uses naive AMPK that is activated during the assay with MK-8722; assay type: functional; details: 30 µM
[4] = target: Sialic acid-binding Ig-like lectin 9 (Homo sapiens) (UniProt Q9Y336); assay: Hs-Siglec9 ALPHAscreen SOP 20170721; details: 10 µM
Chain of Sialic acid-binding Ig-like lectin 9 (Homo sapiens) (Q9Y336 whole entry): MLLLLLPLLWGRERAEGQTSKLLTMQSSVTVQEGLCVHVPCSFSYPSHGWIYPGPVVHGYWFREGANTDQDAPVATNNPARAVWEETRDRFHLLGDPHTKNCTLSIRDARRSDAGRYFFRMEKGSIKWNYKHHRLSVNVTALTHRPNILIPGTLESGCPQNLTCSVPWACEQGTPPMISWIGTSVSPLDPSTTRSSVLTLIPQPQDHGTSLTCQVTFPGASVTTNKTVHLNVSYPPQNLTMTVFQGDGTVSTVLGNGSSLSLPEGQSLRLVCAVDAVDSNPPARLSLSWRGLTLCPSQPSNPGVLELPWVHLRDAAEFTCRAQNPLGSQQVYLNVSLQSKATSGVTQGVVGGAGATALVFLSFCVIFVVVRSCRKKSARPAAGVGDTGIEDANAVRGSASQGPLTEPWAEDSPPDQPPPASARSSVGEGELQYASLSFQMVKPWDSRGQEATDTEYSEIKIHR

Trypanosoma cruzi = assay: Trypanosoma cruzi phosphomannomutase and mannose-1-phosphate guanylyltransferase assay; assay type: functional; details: 10 µM
[5] = target: T2, Arginase-2, mitochondrial (Homo sapiens) (UniProt P78540); assay: in vitro enzyme assay to detect the production of urea directly proportional to the activity of Arginase II; assay type: functional; details: 33.3 µM; also: in the data most compounds retested in dose-response had high values
T2 sequence (whole entry): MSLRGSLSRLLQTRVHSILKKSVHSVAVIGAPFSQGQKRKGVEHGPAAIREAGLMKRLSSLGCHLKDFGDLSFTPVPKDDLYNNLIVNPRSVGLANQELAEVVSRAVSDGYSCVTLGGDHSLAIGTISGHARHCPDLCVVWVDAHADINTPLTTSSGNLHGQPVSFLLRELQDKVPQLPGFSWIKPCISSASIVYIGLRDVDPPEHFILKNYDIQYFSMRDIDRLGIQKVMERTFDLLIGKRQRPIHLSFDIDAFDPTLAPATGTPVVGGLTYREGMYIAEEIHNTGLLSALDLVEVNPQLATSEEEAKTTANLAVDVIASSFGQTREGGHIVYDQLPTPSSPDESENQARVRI

[6] = target: T3, Proteasome subunit beta (Trypanosoma cruzi) (UniProt O96673); assay: Trypanosoma cruzi proteasome chymotrypsin-like activity (TcProtChymo) assay.; also: in the data most compounds retested in dose-response had high values; assay type: functional; details: 9.37 µM
T3 sequence (whole entry): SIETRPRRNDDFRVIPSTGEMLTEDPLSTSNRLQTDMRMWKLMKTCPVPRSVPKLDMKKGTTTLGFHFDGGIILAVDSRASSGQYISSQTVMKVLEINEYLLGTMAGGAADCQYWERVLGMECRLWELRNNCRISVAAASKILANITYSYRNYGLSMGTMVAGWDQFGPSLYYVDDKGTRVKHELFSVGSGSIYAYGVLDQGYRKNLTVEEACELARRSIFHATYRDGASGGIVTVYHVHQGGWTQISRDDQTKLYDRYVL

Homo sapiens = species: Homo sapiens; assay: To identify inhibition of the IFN signalling (Jak-Stat) pathway via expression of an eGFP reporter gene under the control of an IFN-stimulated response element (ISRE) containing MxA promoter.; assay type: functional; details: 30 µM
[7] = target: T4, Tyrosyl-tRNA synthetase, putative (Trypanosoma cruzi (strain CL Brener)) (UniProt Q4DSP6); assay: Trypanosoma cruzi tyrosyl tRNA synthetase (TcYRS) _High Tyrosine SOP; assay type: functional; details: 30 µM; also: in the data most compounds retested in dose-response had high values
T4 sequence (whole entry): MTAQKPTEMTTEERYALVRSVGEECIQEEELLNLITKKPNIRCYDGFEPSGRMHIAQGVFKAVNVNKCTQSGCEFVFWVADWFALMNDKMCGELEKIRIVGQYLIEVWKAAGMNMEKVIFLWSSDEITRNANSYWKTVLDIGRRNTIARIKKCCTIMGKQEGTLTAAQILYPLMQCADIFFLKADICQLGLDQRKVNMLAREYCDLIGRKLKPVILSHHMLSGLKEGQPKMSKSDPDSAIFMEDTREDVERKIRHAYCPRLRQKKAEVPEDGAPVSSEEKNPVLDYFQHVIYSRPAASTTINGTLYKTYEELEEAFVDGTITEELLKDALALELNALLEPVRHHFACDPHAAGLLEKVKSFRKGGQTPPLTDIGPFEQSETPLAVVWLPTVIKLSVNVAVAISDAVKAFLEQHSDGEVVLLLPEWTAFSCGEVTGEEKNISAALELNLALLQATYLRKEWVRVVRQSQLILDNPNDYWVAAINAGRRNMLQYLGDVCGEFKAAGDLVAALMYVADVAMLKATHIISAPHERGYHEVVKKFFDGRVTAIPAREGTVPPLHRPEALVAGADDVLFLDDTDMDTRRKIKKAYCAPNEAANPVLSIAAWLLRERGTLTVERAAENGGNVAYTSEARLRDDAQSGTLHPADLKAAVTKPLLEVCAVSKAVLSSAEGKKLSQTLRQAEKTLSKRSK

[8] = target: T4, Tyrosyl-tRNA synthetase, putative (Trypanosoma cruzi (strain CL Brener)); assay: Trypanosoma cruzi tyrosyl tRNA synthetase (TcYRS) SOP; assay type: functional; details: 30 µM
[9] = target: Chromo domain-containing protein 1 (Saccharomyces cerevisiae (strain ATCC 204508 / S288c) (Baker's yeast)) (UniProt P32657); assay: ScCHD-1 Enzyme Inhibition Assay; assay type: functional; details: 30 µM; also: in the data most compounds retested in dose-response had high values
Chain of Chromo domain-containing protein 1 (Saccharomyces cerevisiae (strain ATCC 204508 / S288c) (Baker's yeast)) (P32657 whole entry, the tested form may be a part): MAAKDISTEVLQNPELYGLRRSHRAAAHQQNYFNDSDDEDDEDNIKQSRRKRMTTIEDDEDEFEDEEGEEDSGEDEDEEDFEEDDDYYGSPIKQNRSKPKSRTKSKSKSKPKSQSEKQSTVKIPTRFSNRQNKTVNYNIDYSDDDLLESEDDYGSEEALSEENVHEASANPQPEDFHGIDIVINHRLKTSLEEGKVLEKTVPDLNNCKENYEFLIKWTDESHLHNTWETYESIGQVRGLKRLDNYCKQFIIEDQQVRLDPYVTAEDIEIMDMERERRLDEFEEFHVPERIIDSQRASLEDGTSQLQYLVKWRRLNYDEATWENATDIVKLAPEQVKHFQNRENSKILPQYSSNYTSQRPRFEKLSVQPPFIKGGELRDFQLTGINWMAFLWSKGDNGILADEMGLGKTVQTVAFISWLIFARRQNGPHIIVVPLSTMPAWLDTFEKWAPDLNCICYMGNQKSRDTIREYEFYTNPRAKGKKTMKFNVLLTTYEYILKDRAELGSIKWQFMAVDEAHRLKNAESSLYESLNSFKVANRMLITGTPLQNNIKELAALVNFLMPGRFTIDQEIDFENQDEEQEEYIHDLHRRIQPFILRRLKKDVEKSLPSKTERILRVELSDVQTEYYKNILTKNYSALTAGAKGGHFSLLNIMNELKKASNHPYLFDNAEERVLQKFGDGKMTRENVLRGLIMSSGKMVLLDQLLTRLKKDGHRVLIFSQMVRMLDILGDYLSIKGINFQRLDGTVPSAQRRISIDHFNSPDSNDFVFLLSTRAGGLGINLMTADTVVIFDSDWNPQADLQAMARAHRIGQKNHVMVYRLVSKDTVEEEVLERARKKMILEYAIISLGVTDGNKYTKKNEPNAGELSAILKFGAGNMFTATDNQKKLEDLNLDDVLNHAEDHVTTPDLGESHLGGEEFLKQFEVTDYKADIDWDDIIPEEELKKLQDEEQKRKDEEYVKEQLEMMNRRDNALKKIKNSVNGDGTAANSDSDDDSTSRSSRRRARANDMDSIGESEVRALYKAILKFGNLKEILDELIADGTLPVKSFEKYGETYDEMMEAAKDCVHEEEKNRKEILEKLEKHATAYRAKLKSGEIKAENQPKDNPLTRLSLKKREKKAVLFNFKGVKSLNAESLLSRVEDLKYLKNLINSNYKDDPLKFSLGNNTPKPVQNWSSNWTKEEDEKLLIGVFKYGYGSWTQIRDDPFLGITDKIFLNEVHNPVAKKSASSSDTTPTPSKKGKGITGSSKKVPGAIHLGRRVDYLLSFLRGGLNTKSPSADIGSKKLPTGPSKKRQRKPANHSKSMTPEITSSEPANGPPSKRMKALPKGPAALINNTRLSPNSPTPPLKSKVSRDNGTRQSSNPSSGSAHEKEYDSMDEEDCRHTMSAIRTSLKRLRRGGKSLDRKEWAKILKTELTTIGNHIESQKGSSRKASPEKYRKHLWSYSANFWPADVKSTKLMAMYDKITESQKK

Chain of Protein translocase subunit SecA (Escherichia coli (strain K12)) (P10408 whole entry): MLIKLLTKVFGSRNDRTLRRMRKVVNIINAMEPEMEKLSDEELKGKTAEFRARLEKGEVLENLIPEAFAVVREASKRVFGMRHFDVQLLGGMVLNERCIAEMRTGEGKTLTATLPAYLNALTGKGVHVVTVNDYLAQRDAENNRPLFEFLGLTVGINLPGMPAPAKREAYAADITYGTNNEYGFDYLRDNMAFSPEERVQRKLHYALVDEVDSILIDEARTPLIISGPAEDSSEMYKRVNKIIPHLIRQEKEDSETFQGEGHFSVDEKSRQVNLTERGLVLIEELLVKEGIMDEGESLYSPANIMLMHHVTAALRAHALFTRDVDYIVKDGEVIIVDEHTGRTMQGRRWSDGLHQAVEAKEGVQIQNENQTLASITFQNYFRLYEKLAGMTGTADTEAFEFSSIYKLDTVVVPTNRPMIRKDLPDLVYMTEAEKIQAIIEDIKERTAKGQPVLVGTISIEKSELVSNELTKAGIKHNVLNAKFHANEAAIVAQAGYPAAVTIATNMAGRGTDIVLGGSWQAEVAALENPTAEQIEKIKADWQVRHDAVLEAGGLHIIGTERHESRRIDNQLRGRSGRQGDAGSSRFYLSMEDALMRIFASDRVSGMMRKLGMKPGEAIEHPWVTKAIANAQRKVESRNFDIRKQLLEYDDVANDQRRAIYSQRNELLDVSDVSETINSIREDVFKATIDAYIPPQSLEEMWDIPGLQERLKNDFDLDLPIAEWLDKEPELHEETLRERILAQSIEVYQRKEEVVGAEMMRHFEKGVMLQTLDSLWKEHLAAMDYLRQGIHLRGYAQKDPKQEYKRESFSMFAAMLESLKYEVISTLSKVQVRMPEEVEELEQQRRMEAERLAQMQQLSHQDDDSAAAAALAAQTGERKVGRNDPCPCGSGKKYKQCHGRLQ

SMILES	Percent Effect [1]	Percent Effect [2]	Percent Effect [3]	Percent Effect [4]	Percent Effect (Trypanosoma cruzi)	Percent Effect [5]	Percent Effect [6]	Percent Effect (Homo sapiens)	Percent Effect [7]	Percent Effect [8]	Percent Effect [9]
O=C(O)CCc1cc2n(n1)CCCN(C(=O)c1ccc3cc[nH]c3c1)C2	-2.97%	16.2%	-5.19%	10.7%	4.05%	10.5%	11.9%	-2.64%	7.94%	17.1%	-3.38%
Cc1ccc(Nc2nccc(C3CCCN(CC(=O)N(C)C)C3)n2)nc1 (stereo not given)	-5.52%	5.33%	-1.77%	6.73%	5.51%	-6.76%	13.8%	-1.72%	11.7%	19.2%	-2.77%
O=C(CSC1=NS(=O)(=O)c2cc(F)ccc2N1)Nc1cccc(Cl)c1	-1.88%	-39%	1.02%	-0.207%	2.86%	-0.645%	21.1%	26.7%	-10.6%	-8.97%	-11.3%
Cc1csc([C@@H]2C[C@@H]3CCN(C(=O)c4cc(C)on4)C[C@H]3O2)n1	-3.41%	20.8%	-1.54%	-4.81%	4.04%	5.81%	11.7%	12.7%	4.23%	16.7%	-9.47%
O=C(C1CCC1)N1CCCC1c1nnc2n1CCCCC2 (stereo not given)	-0.546%	13.5%	-1.97%	-4.28%	2.34%	33.3%	9.89%	27.9%	11.9%	15.8%	2.32%
c1nc2c(c(C3CC3)n1)CCN(CC1CCOC1)CC2 (stereo not given)	-4.07%	8.11%	3.6%	-7.53%	8.31%	3.5%	20.7%	7.05%	5.41%	15.4%	-0.123%
CC(C)(C)c1nnc(CN2CCOC(Cn3cccn3)C2)o1 (stereo not given)	-3.67%	15.2%	-3.73%	9.59%	5.38%	1.9%	5.16%	14.4%	5.42%	16.5%	-5.63%
Cc1cccc(Nc2nccnc2C2CCCN2CC(=O)N(C)C)n1 (stereo not given)	-5.74%	8%	-0.423%	3.06%	5.32%	-3.5%	-3.08%	1.25%	4.25%	6.41%	3.88%
COc1cccc(S(=O)(=O)CCN2CCCCC2)c1	-3.72%	8%	-7.74%	6.82%	-5.94%	1.56%	22%	20%	2.73%	8.64%	-9.16%
CN(C)c1ccc(CC(=O)N[C@@H]2CCNC[C@H]2O)cc1	-6.67%	5.41%	-14.5%	7.45%	2.05%	0.744%	-1.46%	-17.6%	7.53%	11.1%	-2.77%
CC(=O)NCC(=O)N1CCN(CC2CC2)c2ncccc2C1	-4.55%	8%	8.23%	6.27%	-0.394%	-0.233%	11%	0.904%	9.57%	16.7%	-2.61%
CC(C)OCCC(=O)N(C)CCCc1cc(-c2ccccc2)no1	2.05%	18.9%	5.99%	-0.12%	-8.08%	-1.66%	13.3%	22%	-1.98%	3.66%	-5.36%
COc1ccc(CNC(=O)C2(C#N)CCCC2)cc1	-1.97%	12.5%	-13.3%	-2.27%	3.6%	-2.65%	15.1%	-14.7%	4.21%	7.69%	95.5%
COc1cn(-c2ccccc2)nc1C(=O)NCCCN1CCCC(C)C1 (stereo not given)	-5.93%	0%	1.22%	18%	2.62%	0.356%	-2.2%	5.68%	4.85%	9.76%	-1.59%
CCN(Cc1ccccc1)C(=O)CN1CCCC(Cn2cncn2)C1 (stereo not given)	-8.07%	21.1%	-3.72%	18.3%	3.64%	2.16%	8.38%	-4.88%	-4.43%	23.5%	-6.71%
Cc1cc(C)n(Cc2cccc(C(=O)NCCN3CCOCC3)c2)n1	6.23%	5.2%	-1.94%	1.34%	-6.59%	-6.9%	24.3%	9.8%	5.38%	16.1%	-2.63%
CNC(=O)c1ccc(C(=O)N2CCCC2c2cnn(C)c2)cn1 (stereo not given)	-3.23%	7.89%	-6.87%	5.79%	3.08%	-2.88%	9.05%	-13.2%	5.42%	6.17%	-6.61%
COc1ccc(CC(=O)N2CCCCC2Cn2cccn2)cc1OC (stereo not given)	-5.85%	7.89%	1.89%	0.458%	0.682%	-11.8%	6.81%	5.15%	0%	10.4%	-1.27%
Cc1ccc(NC2CCN(C(=O)c3c(C)noc3C)CC2)nn1	-4.36%	13.2%	0.922%	9.85%	7.33%	-0.766%	3.68%	-4.46%	3.43%	12.2%	-7.4%
O=C(O)C(c1ccc2c(c1)OCO2)N1CCC(C(=O)N2CCCC2)CC1 (stereo not given)	-6.55%	0%	-3.95%	1.83%	-5.36%	-1.56%	4.18%	2.87%	4.92%	3.7%	-5.45%
